According to ChEMBL document CHEMBL3988442, “University of Dundee, Small-Polar-MMV Screening Library” (2021):
In all, about 69,000 compounds went through this assay and about 420 (0.61%) showed an effect of 50% or more. The full list was thinned out, with strong results kept by preference.

target: T1, Histidine--tRNA ligase (Leishmania infantum) (UniProt A4I591); assay: Leishmania infantum Histidine tRNA synthetase (LdHisRS); format: functional; design: scale not given: in the data most compounds retested in dose-response had high values; conditions: 30 µM
T1 sequence (whole entry): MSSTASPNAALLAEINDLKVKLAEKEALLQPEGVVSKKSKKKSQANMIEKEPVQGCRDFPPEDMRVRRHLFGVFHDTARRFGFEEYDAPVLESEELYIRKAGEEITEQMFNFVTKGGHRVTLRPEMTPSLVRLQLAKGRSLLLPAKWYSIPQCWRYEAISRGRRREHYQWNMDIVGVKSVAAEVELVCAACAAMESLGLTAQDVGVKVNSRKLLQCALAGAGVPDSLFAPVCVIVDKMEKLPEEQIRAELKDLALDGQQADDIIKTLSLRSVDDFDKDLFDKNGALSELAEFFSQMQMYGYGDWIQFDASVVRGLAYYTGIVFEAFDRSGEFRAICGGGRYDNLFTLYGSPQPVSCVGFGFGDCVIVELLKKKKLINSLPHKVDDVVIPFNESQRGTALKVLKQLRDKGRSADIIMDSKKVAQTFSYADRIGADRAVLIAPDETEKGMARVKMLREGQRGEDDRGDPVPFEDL

| Compound | Percent Effect [%] |
| --- | --- |
| CN(CCCc1ccccc1)C(=O)c1ccccc1NCC(=O)O | 16.9 |
| Cc1cc(=O)n(C)cc1NC(=O)Cc1cccc(Cl)c1 | 107 |
| Cc1[nH]nc(CCC(=O)N2C[C@H]3CC[C@@H]2CN(C(=O)N(C)C)C3)c1C | 13.9 |
| Cc1ncsc1CN1CC[C@H]2OCC[C@@]2(C(=O)NC(C)C)C1 | -0.971 |
| O=C1[C@H]2CN(S(=O)(=O)C3CC3)C[C@H]2CN1Cc1cccnc1 | 2.74 |
| c1cnc(N2CCO[C@H]3[C@H](OCC4CC4)CC[C@@H]32)nc1 | 8.11 |
| c1ccc2c(c1)N(CC1CCOC1)CC21CCN(c2cnccn2)CC1 (configuration not stated) | 39.1 |
| c1ccc(-n2ncc(CNCC3CCCN3c3cccnn3)n2)cc1 (configuration not stated) | 65.2 |
| CC(C)c1ccccc1NC(=O)N1C[C@@H]2CC[C@H](C1)N(C)C2=O | 11.8 |
| CNC(=O)[C@H]1C[C@@H]2CN(C(=O)c3ccco3)C[C@@H]2N1S(C)(=O)=O | 17 |
| Cn1cc(NC(=O)Nc2cccc3cccnc23)ccc1=O | 114 |
| COc1ccccc1C1(CNCc2cccc(C#N)c2)CCOCC1 | 49.5 |
| Cn1cc(CNc2cnn(CCO)c2)c(-c2ccncc2)n1 | 21.9 |
| CN(C)CCN1C(=O)CC[C@@H]2[C@H]1CCN2C(=O)c1ccc(C#N)cc1 | 17.1 |
| O=C(NCc1ccco1)[C@H]1CC[C@@H]2[C@@H](CCN2Cc2cccnc2)O1 | 23.3 |
| Cn1ccc(CS(=O)(=O)Cc2cccc(F)c2)cc1=O | 18.8 |
| CC(C)CN1C[C@@H]2C(=O)NC3(CCN(C(=O)c4cccnc4)CC3)[C@@H]2C1 | 23.3 |
| Cc1ccc(N2CCc3sc(C(=O)NCCN4CCCC4)cc32)nn1 | 8.33 |
| CCCN1C[C@H]2CC[C@@H]1CN(Cc1cccc(-n3cccn3)c1)C2 | 14.2 |
| Cn1cc(NC(=O)N2CCC2c2ccccc2)ccc1=O (configuration not stated) | 108 |
| Cc1nccc(-c2cccc(NCC(=O)N3CCc4sccc4C3)c2)n1 | 50 |
| CN1CCCCC12CCN(c1nncs1)CC2 | 6.2 |

| Compound | Percent Effect [%] |
| --- | --- |
| NCc1ccnc(Oc2ccccc2)c1 | 59 |
| O=C1CC(c2ccncc2)c2c(c(C(=O)O)cn2-c2ccc(F)cc2)N1 (configuration not stated) | 29.1 |
| O=C(Cn1ccnc1)N1C[C@@H]2CC[C@H](Oc3cccc(F)c3)[C@@H]2C1 | 7.29 |
| NC(=O)c1ccc(N2CCCCC2)c(NC(=O)c2cc(F)ccc2F)c1 | 18.3 |
| CC(C)[C@H](NS(C)(=O)=O)C(=O)NCc1cc(-c2ccccc2)n[nH]1 | 17.1 |
| CN1C(=O)[C@H]2CC[C@@H]1CN(C(=O)Nc1cccc3ccccc13)C2 | 68.6 |
| Cn1cc(NC(=O)c2cccc3cccnc23)ccc1=O | 20.5 |
| CC(C)c1nc(CC(=O)Nc2nc(CN3CCCCCC3)cs2)cs1 | 53.3 |
| Cc1cnccc1NCCNC1CCSCC1 | 17.1 |
| O=S(=O)(CCCn1cncn1)Cc1cccc(F)c1 | -11.8 |
| Cc1nnc(N2C[C@H](C(=O)NCc3ccco3)[C@@H]3CCO[C@@H]3C2)s1 | 16.8 |
| O=S1(=O)C[C@@H]2[C@H](C1)N(Cc1cc(F)cc(Cl)c1)CCN2CCO | 0 |
| CN(C)CCN1C[C@@H]2CN(c3ccccc3)C[C@@H]2C1=O | 6.36 |
| O=C(NCc1ccccn1)[C@@]12CCO[C@@H]1CCN(c1ncccn1)C2 | 15.4 |
| Cn1nc(Cn2ccnc2)c2c1CN(c1ncccn1)C2 | 3.51 |
| Cc1cc(N2CCC(O)CC2)nc(C)n1 | 13.7 |
| Cc1ccc(S(=O)(=O)Nc2ccc(-n3cccc3C(=O)O)c(C)c2)cc1 | 6.25 |
| CC(C)Oc1ccccc1C1CC(=O)Nc2nc(N3CCOCC3)sc21 (configuration not stated) | 97.5 |
| COc1cccc(C(=O)N2CCCCC2c2nccs2)c1OC (configuration not stated) | 4.39 |
| Cc1nc(CCN)cc(N2CCC(O)(c3ccc(Cl)cc3)CC2)n1 | 52.1 |
| CCc1cc(N2CCSCC2)n2nc(C)c(C)c2n1 | -0.971 |
| CC(=O)N1[C@H](Cn2cncn2)C[C@@H]2CN(C(=O)c3ccoc3)CC[C@@H]21 | 13.5 |

| Compound | Percent Effect [%] |
| --- | --- |
| Cc1nnc(NC(=O)CN2CCc3nn(C)c(=O)cc3C2)s1 | 9.62 |
| CNc1nc(C(=O)N2C[C@H]3CC[C@@H]2CN(C2CCOCC2)C3)cs1 | 4.17 |
| Cn1nc2c(cc1=O)CN(c1nc3ccccc3s1)CC2 | 90.9 |
| COc1ccc(C)cc1CN1CCn2cccc2C1C (configuration not stated) | 42 |
| CS(=O)(=O)N1C[C@@H]2CC[C@H](C1)N(C(=O)CCc1n[nH]c3c1CCCC3)C2 | 14.5 |
| Cc1n[nH]c(CN2CCN(Cc3ccccc3)[C@@H]3CS(=O)(=O)C[C@@H]32)n1 | 32 |
| Cc1ccc(CN2CC[C@@H]3[C@@H](CO[C@H]3CN3CCN(C)CC3)C2)s1 | -11.1 |
| CC(C)NC(=O)N1CCC(c2nnc3n2CCNC3)CC1 | 74.5 |
| CC(C)(O)CCc1cccc(C(=O)NCc2cnn3cccnc23)c1 | 2.22 |
| Cn1nc2c(cc1=O)CN(Cc1nc3ccccc3c(=O)[nH]1)CC2 | 24.7 |
| CC(=O)Nc1ccc(CN(C)Cc2snnc2C)cc1 | 16.3 |
| Cn1cc(NC(=O)NCc2ccoc2)ccc1=O | 120 |
| O=C(c1cccc(F)c1)N1CC[C@@H]2CN(c3ncccn3)CCO[C@@H]2C1 | 6 |
| O=C([C@H]1COC[C@H]2CN(c3ncc(F)cn3)C[C@H]21)N1CCOCC1 | 1.71 |
| Cc1nc(N)cc(N2CCCC(COc3cccc(F)c3)C2)n1 (configuration not stated) | 24.1 |
| CC(=O)Cc1c(C)nn(-c2cncc(C(N)=O)c2)c1C | 16.5 |
| Cc1nnc(NCc2ccccc2Cl)c(C#N)c1C | 52.3 |
| Fc1cnc(N2C[C@@H]3C[C@@H](c4nc(C5CC5)cs4)O[C@@H]3C2)nc1 | 7.55 |
| CCn1nnc2c1C(COCC(=O)N(C)C)CN(Cc1ccoc1)C2 (configuration not stated) | 5.66 |
| CC(=O)N1CCN(C(=O)Nc2ccc(Cl)cc2)[C@H]2CS(=O)(=O)C[C@H]21 | 8.2 |
| c1ccc(Oc2nccc3occc23)c(CN2CCCCC2)c1 | 23.7 |
| CC(=O)Nc1ccc2nc(CN(C)Cc3noc(C)n3)ccc2c1 | 18.4 |

| Compound | Percent Effect [%] |
| --- | --- |
| Cc1cc(N2CCC(CC(N)=O)CC2)nc(-c2ccncc2)n1 | 15.6 |
| COc1ccc(N2Cc3nc(N)ncc3C2=O)cc1 | 0 |
| Fc1cnc(N2CC[C@@H]3OC(COCc4cccnc4)CC[C@@H]32)nc1 (some centres not stated) | 5.26 |
| c1cncc(NCCNC2CCSCC2)c1 | 8.57 |
| O=C(CN1CCc2cncnc2C1)NCCOc1cccc(Cl)c1 | 18.4 |
| Cc1nc(CO[C@H]2CN(Cc3cccs3)[C@@H]3COC[C@H]23)cs1 | 8.06 |
| CN(Cc1ccco1)C[C@H]1OC[C@@H]2CCN(Cc3cccnc3)C[C@@H]21 | 13.2 |
| COCCN1CC[C@@H]2O[C@@H](COCC(=O)N3CCCC3)CC[C@@H]21 | 17.1 |
| COCC(=O)N1CC[C@H]2C[C@@H](c3nnc(C4CC4)o3)O[C@@H]2C1 | 18.9 |
| COCC(=O)N1CC[C@H]2O[C@@H](C)C[C@H]2C1 | 12 |
| O=C1NCC(C(=O)Nc2ccc(=O)n(Cc3ccccc3Cl)c2)N1 (configuration not stated) | 92.8 |
| CC(C)CO[C@H]1CN(S(=O)(=O)c2cn(C)cn2)[C@@H]2CCCO[C@H]12 | 1.01 |
| Cn1nc2c(cc1=O)CN(Cc1nc(-c3ccco3)no1)CC2 | 91.4 |
| NC(=O)NCC(=O)N1C[C@H]2CC[C@@H]1CN(Cc1cscn1)C2 | 0 |
| COc1ncc(NS(=O)(=O)c2ccc(F)cc2F)cn1 | 12.8 |
| Cc1ccc(N2CCCC(N(C)c3nn4cc(C)nc4s3)C2)nn1 (configuration not stated) | 15.9 |
| Cc1cccc(C)c1-c1cc(NCCO)nc2[nH]ccc12 | 10 |
| CC(C)NC(=O)[C@H]1C[C@@H]2[C@@H](C1)OCCN2Cc1ccco1 | 5.56 |
| COc1cccc(C2CC(=O)Nc3nc(N4CCOCC4)sc32)c1OC (configuration not stated) | 111 |
| COCCOCC(=O)N1C[C@@H]2CC[C@H](Oc3ccccc3)[C@@H]2C1 | 26.3 |
| COCc1cccc(NCc2cccnc2)c1 | 6.67 |
| Cc1ccc(CN2C[C@@H]3COC[C@@H](CC(=O)N4CCOCC4)[C@@H]3C2)s1 | 20.5 |

| Compound | Percent Effect [%] |
| --- | --- |
| O=C(c1cccnc1)N1CCN2C[C@H](OCc3ccccc3)C[C@H]2C1 | 2 |
| Nc1cccnc1N1CCCCCC1 | 58.3 |
| O=C(NC[C@H]1CC[C@H](c2nnc(-c3cccnc3)o2)CC1)C1CC1 | -19.9 |
| CCS(=O)(=O)N1C[C@H]2C[C@H](C(=O)N(C)C)[C@@H](C1)O2 | 6.57 |
| O=C(Cn1ccc2sccc2c1=O)NCc1ccc(F)cc1 | 5.43 |
| CC(C)NC(=O)N1CCCCC1c1nnc2n1CCNC2 (configuration not stated) | 30.3 |
| N#Cc1cccc(CN2C[C@@H](NC(=O)C3CC3)[C@H]3OCCC[C@H]32)c1 | -2.75 |
| Cc1nc(CN2CCO[C@@H]3CN(C(=O)CC4CC4)CC[C@@H]3C2)cs1 | 12.7 |
| Cc1cnc(C(=O)N(CCN(C)C)Cc2ccc(Cl)cc2)cn1 | 24 |
| CCn1cc(C(=O)N2C[C@H]3C[C@H](Oc4ccccc4)C[C@H]3C2)cn1 | 11.5 |
| CCCn1nc2c(cc1=O)CN(C(C)C(=O)Nc1nccs1)CC2 (configuration not stated) | 17.9 |
| Cc1ccccc1-c1noc(CN2CCc3cncnc3C2)n1 | -42.2 |
| CCS(=O)(=O)N1CCO[C@H]2[C@H](OCC3CCCC3)CC[C@@H]21 | 20.8 |
| COCCN1CCO[C@@H]2CN(C(=O)COc3ccc(C)cc3)C[C@@H]2C1 | 10.3 |
| Cc1nc(CN(C)CC2CCCN2c2cccnn2)nc2ccccc12 (configuration not stated) | 74.4 |
| Cn1nc2c(cc1=O)CN(Cc1nnc(C3CC3)o1)CC2 | 97.9 |
| COC[C@@H]1CC[C@H]2[C@H](CCN2C(=O)c2ccncc2F)O1 | 22.6 |
| COc1ncc(-c2cc(-c3ccn(C)c3)nc(N)c2C#N)cn1 | 35.4 |
| CNC(=O)[C@H]1CC[C@@H]2[C@@H](CCN2c2ncccn2)O1 | 14 |
